The target in assay [1] is T1, hADAR2d (ADAR2 deaminase domain, hADAR2-D WT) (Homo sapiens).
T1 chain: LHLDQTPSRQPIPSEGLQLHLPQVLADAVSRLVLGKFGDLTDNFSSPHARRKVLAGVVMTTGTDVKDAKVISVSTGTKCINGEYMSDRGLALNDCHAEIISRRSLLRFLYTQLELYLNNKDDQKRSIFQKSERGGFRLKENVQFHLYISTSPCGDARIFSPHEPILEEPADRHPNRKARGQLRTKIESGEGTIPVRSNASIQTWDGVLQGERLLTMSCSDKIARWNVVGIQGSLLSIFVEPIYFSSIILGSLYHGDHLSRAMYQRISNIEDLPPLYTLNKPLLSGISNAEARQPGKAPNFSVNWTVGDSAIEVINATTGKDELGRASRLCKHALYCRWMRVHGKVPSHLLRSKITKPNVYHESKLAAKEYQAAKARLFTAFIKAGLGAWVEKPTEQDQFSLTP
As to the kind of experiment: deamination rate, 300 nM enzyme. Conditions: tags: Ni-NTA purified (His10, TEV site); label: internal 32P. As for the experimental part:
For the partially 2′-deoxy-modified substrates, the final reaction volume was 10 μL. The final enzyme concentration was 300 nM. The final RNA concentration was 10 nM. The final reaction solution contained 16 mM Tris-HCl, pH 7.4, 3.3% glycerol, 1.6 mM EDTA, 0.003% NP-40, 60 mM KCl, 7.1 mM NaCl, 0.5 mM DTT, 160 units/mL RNasin, and 1 μg/mL yeast tRNA. Reactions were quenched by adding 190 μL 95° C. nuclease-free water followed by incubation at 95° C. for 5 minutes. Deaminated products were purified by phenol-chloroform extraction and ethanol precipitation. The product-containing solution was lyophilized to dryness and suspended in 50 μL of 1×TE solution, followed by digestion with nuclease P1. The resulting 5′-mononucleotides were resolved by thin-layer chromatography (TLC, Macherey-Nagel) (22). The TLC was visualized by exposure to storage phosphor imaging plates (Molecular Dynamics) on a Typhoon phosphorimager (Molecular Dynamics) and quantified by volume integration using ImageQuant software (Molecular Dynamics). […] Statistical significance between groups was determined by t tests using QuickCalcs (GraphPad Software). hADAR2 wt deamination was carried out twice, deamination with other proteins was carried out in triplicate.

The target in assay [2] is T1, hADAR2d (ADAR2 deaminase domain, …). As to the kind of experiment: rate stated as similar to substrate b. Conditions: tags: Ni-NTA purified (His10, TEV site); label: internal 32P. On the procedure: This reconstituted solution was heated to 65° C. for 5 minutes. After the solution was slowly cooled to room temperature, 1.5 μL of RNasin ([…]), 5 μL of 4 mM ATP, and 1 μL of T4 DNA ligase (400 U/μL) were added to the solution so that the final reaction volume was 20 μL . The reaction was incubated at 30° C. for 2 hours, then 2 μL of 40 μM trap DNA were added to the splint ligation reaction. The splint ligation products were purified as described above. Purified ³²P labeled top strand was hybridized with the corresponding bottom strand 24-nt oligonucleotide as described above. Deamination reactions were carried out as previously described (21) with the following modifications. For the partially 2′-deoxy-modified substrates, the final reaction volume was 10 μL. The final enzyme concentration was 300 nM. The final RNA concentration was 10 nM. The final reaction solution contained 16 mM Tris-HCl, pH 7.4, 3.3% glycerol, 1.6 mM EDTA, 0.003% NP-40, 60 mM KCl, 7.1 mM NaCl, 0.5 mM DTT, 160 units/mL RNasin, and 1 μg/mL yeast tRNA. Reactions were quenched by adding 190 μL 95° C. nuclease-free water followed by incubation at 95° C. for 5 minutes. […] The TLC was visualized by exposure to storage phosphor imaging plates (Molecular Dynamics) on a Typhoon phosphorimager (Molecular Dynamics) and quantified by volume integration using ImageQuant software (Molecular Dynamics). […]

Experimental findings from patent US20200407704, “FUSION PROTEINS AND METHODS FOR SITE-DIRECTED GENOME EDITING” (The Regents of the University of California, published 2020) are described below.

B1: partially deoxy duplex (substrate b) (mixed)
RNA 1: GCUCGCGAUGCUAGAGGGCUCUGC
RNA 2: GCAGAGCCCCCCAGCAUCGCGAGC
modifications: 2'-deoxy at top UAGA and at bottom C opposite edited A
Consider B1, for which the relative deamination rate in assay [1] is around 15 fold slower than N1.

B2: partially deoxy duplex (substrate c) (mixed)
RNA 1: GCUCGCGAUGCUAGAGGGCUCUGC
RNA 2: GCAGAGCCCCCCAGCAUCGCGAGC
modifications: 2'-deoxy at top UAGA
As for B2, the binding signal in assay [2] is around 15 fold slower than N1.
